{"source": "PubChem BioAssay AID725", "about": "(NMMLSC, 2007)", "note": "The whole screen tested about 1,300 compounds, of which fewer than 10 were called active. How the calls were made is not given here. These entries were drawn from the full list.", "data": [{"biological_target": "N-formyl peptide receptor 2 (Homo sapiens) (UniProt P25090)", "sequence (P25090 whole entry, looked up)": "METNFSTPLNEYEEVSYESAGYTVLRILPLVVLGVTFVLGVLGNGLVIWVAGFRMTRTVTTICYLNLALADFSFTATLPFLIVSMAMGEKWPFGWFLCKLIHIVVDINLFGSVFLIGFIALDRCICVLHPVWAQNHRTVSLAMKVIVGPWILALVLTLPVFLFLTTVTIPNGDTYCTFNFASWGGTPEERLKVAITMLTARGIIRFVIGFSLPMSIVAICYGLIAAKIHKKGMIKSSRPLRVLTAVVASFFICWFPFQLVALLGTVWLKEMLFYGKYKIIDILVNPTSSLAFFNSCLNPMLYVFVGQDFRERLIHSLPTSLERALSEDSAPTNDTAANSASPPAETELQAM", "assay": "FPRL1 fluorescent ligand binding inhibitors, primary screen, selectivity assay for FPR ligand SAR project, cell-based, flow cytometry, HTS counterscreen (AID 725)", "details": "FPRL1-expressing cells, active compounds read high, concentration not given here", "values": [{"smiles": "O=C1C(=O)N(c2ccccn2)C(c2cccnc2)/C1=C(/O)c1ccccc1", "note": "(stereo not drawn)", "inhibition": "4.3% (inactive)"}, {"smiles": "CCOc1cc(C2C(C(=O)c3ccco3)=C(O)C(=O)N2CC2CCCO2)ccc1O", "note": "(stereo not drawn)", "inhibition": "0.5% (inactive)"}, {"smiles": "CCOC(=O)C1=C(C)N(c2ccc(C)c(C)c2)C(=O)/C1=C\\c1ccccc1OC", "inhibition": "-8.1% (inactive)"}, {"smiles": "COc1ccccc1-c1c(C)oc2c(CN3CCCCC3C)c(O)ccc2c1=O", "note": "(stereo not drawn)", "inhibition": "-3.9% (inactive)"}, {"smiles": "CN1C(=O)c2ccccc2C(C(=O)N2CCCCC2)C1c1cccs1", "note": "(stereo not drawn)", "inhibition": "-3.9% (inactive)"}, {"smiles": "CCCOc1ccc(C2C(C(=O)c3cc4ccccc4o3)=C(O)C(=O)N2CCN(C)C)cc1", "note": "(stereo not drawn)", "inhibition": "-0.2% (inactive)"}, {"smiles": "Cc1cc(C)n(Cc2c(C(=O)N3CCC(C)CC3)noc2C)n1", "inhibition": "18.2% (inactive)"}, {"smiles": "Cc1ccc(C2/C(=C(\\O)c3ccccc3)C(=O)C(=O)N2c2nnc(C)s2)cc1", "note": "(stereo not drawn)", "inhibition": "-1.8% (inactive)"}, {"smiles": "CCCN(C(=O)[C@H]1[C@@H]2C[C@@H]3[C@H]1C(=O)O[C@@H]3C2)c1ccccc1OCC", "inhibition": "9.1% (inactive)"}, {"smiles": "Cc1ccc(N2C(=O)C(=O)/C(=C(\\O)c3ccc(Cl)cc3)C2c2cccnc2)cc1Br", "note": "(stereo not drawn)", "inhibition": "4.5% (inactive)"}, {"smiles": "COc1ccc(C2C(C(=O)c3ccc(C)o3)=C(O)C(=O)N2Cc2cccnc2)cc1OC", "note": "(stereo not drawn)", "inhibition": "2.3% (inactive)"}, {"smiles": "O=C1c2cccc3cccc(c23)N1S(=O)(=O)c1ccccc1", "inhibition": "-5% (inactive)"}, {"smiles": "O=C(c1ccccc1F)N1c2ncnn2C2(CCCCC2)[C@@H]2CCCC[C@@H]21", "inhibition": "2.4% (inactive)"}, {"smiles": "COc1cccc(Cn2c(=S)[nH]c3c(oc4ccccc43)c2=O)c1", "inhibition": "3% (inactive)"}, {"smiles": "O=C(O)CCN1C(=O)C(=O)/C(=C(/O)c2ccccc2)C1c1ccccc1[N+](=O)[O-]", "note": "(stereo not drawn)", "inhibition": "1.1% (inactive)"}, {"smiles": "COC(=O)c1c(NC(=O)c2cccc(Cl)c2)sc2c1CCCC2", "inhibition": "4.4% (inactive)"}, {"smiles": "Cc1cc(C)c(NC(=O)CSc2nncn3c2cc2oc(C)cc23)c(C)c1", "inhibition": "13.3% (inactive)"}, {"smiles": "CCOC(=O)c1c(CC(C)C)csc1NC(=O)c1ccccc1F", "inhibition": "-1.5% (inactive)"}, {"smiles": "CCOc1ccc(/C(O)=C2\\C(=O)C(=O)N(c3nnc(C)s3)C2c2ccc(Br)cc2)cc1", "note": "(stereo not drawn)", "inhibition": "1.9% (inactive)"}, {"smiles": "O=C1C(=O)N(Cc2cccnc2)C(c2cccc(Br)c2)/C1=C(\\O)c1ccccc1", "note": "(stereo not drawn)", "inhibition": "4.9% (inactive)"}, {"smiles": "CCc1cccc(C)c1NC(=S)N(Cc1ccco1)C(C)c1cccs1", "note": "(stereo not drawn)", "inhibition": "-5.9% (inactive)"}, {"smiles": "COc1ccccc1C1/C(=C(\\O)c2ccccc2)C(=O)C(=O)N1c1ccc(C)c(Cl)c1", "note": "(stereo not drawn)", "inhibition": "-1.5% (inactive)"}, {"smiles": "CC1CCN(Cn2nc(-c3ccco3)n(-c3ccccc3)c2=S)CC1", "inhibition": "6.9% (inactive)"}, {"smiles": "COc1ccc(C2/C(=C(\\O)c3ccc(C)cc3)C(=O)C(=O)N2CCN2CCOCC2)c(OC)c1", "note": "(stereo not drawn)", "inhibition": "-7% (inactive)"}, {"smiles": "COc1cccc(NC(=O)C2CCC(=O)N2S(=O)(=O)c2ccccc2)c1", "note": "(stereo not drawn)", "inhibition": "-2.9% (inactive)"}, {"smiles": "CC(C)c1ccc(C2/C(=C(\\O)c3ccccc3)C(=O)C(=O)N2c2nc3ccccc3s2)cc1", "note": "(stereo not drawn)", "inhibition": "0% (inactive)"}, {"smiles": "CCOc1ccc(C2/C(=C(/O)c3ccccc3)C(=O)C(=O)N2CC(C)O)cc1", "note": "(stereo not drawn)", "inhibition": "-1.6% (inactive)"}, {"smiles": "COc1ccc(OC)c(C2/C(=C(\\O)c3ccccc3)C(=O)C(=O)N2CCC(=O)O)c1", "note": "(stereo not drawn)", "inhibition": "-4.7% (inactive)"}, {"smiles": "CCOC(=O)c1c(NC(=O)c2ccccc2)sc2c1CCC(C)C2", "note": "(stereo not drawn)", "inhibition": "-3.5% (inactive)"}, {"smiles": "Cc1ccc(/C(O)=C2\\C(=O)C(=O)N(c3nnc(C)s3)C2c2ccc(Cl)cc2)cc1", "note": "(stereo not drawn)", "inhibition": "-9.8% (inactive)"}, {"smiles": "CCOc1ccc(C2/C(=C(/O)c3ccccc3)C(=O)C(=O)N2c2ccc(C)c(Br)c2)cc1", "note": "(stereo not drawn)", "inhibition": "1.2% (inactive)"}, {"smiles": "COc1cccc(OC)c1C(=O)Oc1ccc2c(=O)c(Oc3ccc4ccccc4c3)c(C(F)(F)F)oc2c1", "inhibition": "4.4% (inactive)"}, {"smiles": "CCC(=O)N1c2ccccc2CC1C(=O)N1CCN(CC)CC1", "note": "(stereo not drawn)", "inhibition": "5.1% (inactive)"}, {"smiles": "CC(C)n1c(=O)c2oc3ccccc3c2n(Cc2ccccc2F)c1=O", "inhibition": "11.7% (inactive)"}, {"smiles": "Cc1cccc(N2C(=O)CSC2c2cccc(F)c2)c1", "note": "(stereo not drawn)", "inhibition": "-31.8% (inactive)"}, {"smiles": "CN(C)c1ccc(C2C(C(=O)c3ccco3)=C(O)C(=O)N2CC2CCCO2)cc1", "note": "(stereo not drawn)", "inhibition": "-0.8% (inactive)"}, {"smiles": "COC(=O)c1c(NC(=O)c2ccc(Cl)c(Cl)c2)sc2c1CCCC2", "inhibition": "-2.7% (inactive)"}, {"smiles": "O=C1C(=O)N(CCc2c[nH]c3ccccc23)C(c2cccnc2)/C1=C(/O)c1ccc(Cl)cc1", "note": "(stereo not drawn)", "inhibition": "-0.1% (inactive)"}, {"smiles": "CCCCCCN1C(=O)C(=O)/C(=C(/O)c2ccccc2)C1c1ccc(Br)cc1", "note": "(stereo not drawn)", "inhibition": "0.8% (inactive)"}, {"smiles": "CCOc1ccccc1C(=O)N(Cc1ccc(Cl)cc1)Cc1ccco1", "inhibition": "-14.6% (inactive)"}, {"smiles": "Cc1ccc(N2C(=O)CSC2c2ccccc2F)cc1C", "note": "(stereo not drawn)", "inhibition": "-4.3% (inactive)"}, {"smiles": "Cc1cc(C)nc(/N=C(/NC(=O)c2ccccc2)Nc2cccc(Cl)c2)n1", "inhibition": "-4.7% (inactive)"}, {"smiles": "CCCN(C(=O)[C@H]1[C@@H]2C[C@@H]3[C@H]1C(=O)O[C@@H]3C2)c1ccccc1F", "inhibition": "15.9% (inactive)"}, {"smiles": "CCOC(=O)Cc1c(C)nc2c(C#N)c(C)[nH]n2c1=O", "inhibition": "5.1% (inactive)"}, {"smiles": "C=CCN1C(=O)C2(/C(=C(/O)c3ccc(C)cc3)C(=O)C(=O)N2CC2CCCO2)c2ccccc21", "note": "(stereo not drawn)", "inhibition": "0.9% (inactive)"}, {"smiles": "Cc1ccc(F)cc1N1C(=O)CSC1c1ccc(Br)cc1", "note": "(stereo not drawn)", "inhibition": "1.5% (inactive)"}, {"smiles": "Cc1ccc(C)c(-c2n[nH]n3c2nc(=O)c2ccccc23)c1", "inhibition": "-23.5% (inactive)"}, {"smiles": "CCC(Sc1nc2ncccc2o1)C(=O)Nc1ccccc1OC", "note": "(stereo not drawn)", "inhibition": "-16.4% (inactive)"}, {"smiles": "Cc1ccc(C)c(Cn2c(=O)cc(C)c3c(C)nn(-c4ccccc4)c32)c1", "inhibition": "-16.2% (inactive)"}, {"smiles": "C=CCOc1ccccc1/C=C1/C(=O)NN(c2ccc(C)c(Cl)c2)C1=O", "inhibition": "-5.7% (inactive)"}, {"smiles": "COc1ccc(-c2c(C)[nH]n3c(=O)c4c(nc23)CCCC4)cc1", "inhibition": "-4.2% (inactive)"}, {"smiles": "O=C1C(=O)N(CCCN2CCOCC2)C(c2cccc(Br)c2)/C1=C(\\O)c1ccccc1", "note": "(stereo not drawn)", "inhibition": "5.8% (inactive)"}, {"smiles": "CCc1ccc(Oc2c(C(F)(F)F)oc3c(CN4CCOCC4)c(O)ccc3c2=O)cc1", "inhibition": "-5.8% (inactive)"}, {"smiles": "CCOc1ccccc1C1C(C#N)=C(SC)NC(=O)C1C(=O)OC", "note": "(stereo not drawn)", "inhibition": "7.1% (inactive)"}, {"smiles": "Cc1ccc(C2CC(c3ccccc3)n3ncnc3N2C(=O)c2ccccc2)cc1", "note": "(stereo not drawn)", "inhibition": "-21.4% (inactive)"}, {"smiles": "CCOC(=O)C1=C(C)N(c2ccc(C)cc2)C(=O)/C1=C\\c1ccccc1OC", "inhibition": "-4.9% (inactive)"}, {"smiles": "Cc1ccc(Oc2c(C(F)(F)F)oc3c(CN4CCC(C)CC4)c(O)ccc3c2=O)cc1", "inhibition": "-2.8% (inactive)"}, {"smiles": "COc1cccc(C2C(C(=O)c3cc4ccccc4o3)=C(O)C(=O)N2CCN2CCOCC2)c1", "note": "(stereo not drawn)", "inhibition": "2.7% (inactive)"}, {"smiles": "COc1ccc(C2C(C(=O)c3ccco3)=C(O)C(=O)N2c2nnc(C)s2)cc1OC", "note": "(stereo not drawn)", "inhibition": "1.1% (inactive)"}, {"smiles": "CCOC(=O)COc1ccc2c(=O)c(-c3ccccc3OC)c(C(F)(F)F)oc2c1", "inhibition": "-6.1% (inactive)"}, {"smiles": "CCOC(=O)C1NN=C(C(=O)c2ccc(OC)cc2)C1c1ccccc1", "note": "(stereo not drawn)", "inhibition": "3.5% (inactive)"}, {"smiles": "O=C1C(=O)N(c2cccc(C(F)(F)F)c2)C(c2ccccc2[N+](=O)[O-])/C1=C(\\O)c1ccccc1", "note": "(stereo not drawn)", "inhibition": "-1.4% (inactive)"}, {"smiles": "COc1ccccc1C(=O)NC(C)c1nc2ccccc2n1Cc1ccccc1C", "note": "(stereo not drawn)", "inhibition": "-0.5% (inactive)"}, {"smiles": "Cc1cccc(C(=O)N(Cc2ccco2)Cc2ccccc2F)c1", "inhibition": "14.7% (inactive)"}, {"smiles": "CN(C)CCN1C(=O)C(O)=C(C(=O)c2cc3ccccc3o2)C1c1cccc(Oc2ccccc2)c1", "note": "(stereo not drawn)", "inhibition": "1.3% (inactive)"}, {"smiles": "CCOC(=O)c1c(NC(=O)c2cccc(Cl)c2)sc2c1CCCC2", "inhibition": "3.1% (inactive)"}, {"smiles": "CC(C)OC(=O)c1c(NC(=O)C2CCCCC2)sc2c1CCCC2", "inhibition": "-2.7% (inactive)"}, {"smiles": "O=C1C(=O)N(c2cccnc2)C(c2cccc(F)c2)/C1=C(/O)c1ccccc1", "note": "(stereo not drawn)", "inhibition": "-1.7% (inactive)"}, {"smiles": "CC(C)CCN(Cc1ccco1)C(=O)c1noc2c1CCCC2", "inhibition": "-3% (inactive)"}, {"smiles": "CCN1C(=O)C(O)(CC(=O)c2ccc3c(c2)OCO3)c2ccccc21", "note": "(stereo not drawn)", "inhibition": "-4.3% (inactive)"}, {"smiles": "CCOC(=O)c1c(NC(=O)c2ccc(Br)cc2)sc(C)c1C", "inhibition": "9.7% (inactive)"}, {"smiles": "O=C(C(Cc1ccccc1)N1Cc2ccccc2C1=O)N1CCOCC1", "note": "(stereo not drawn)", "inhibition": "-13.3% (inactive)"}, {"smiles": "NC(=O)c1c(NC(=O)C2C3C=CC(C3)C2C(=O)O)sc2c1CCCCC2", "note": "(stereo not drawn)", "inhibition": "7.3% (inactive)"}, {"smiles": "CCN(CC)Cc1c(O)ccc2c(=O)c(-c3ccc(OC)c(OC)c3)c(C(F)(F)F)oc12", "inhibition": "-8.6% (inactive)"}, {"smiles": "COc1ccccc1C(CC(=O)NCc1cccs1)n1cccc1", "note": "(stereo not drawn)", "inhibition": "12% (inactive)"}, {"smiles": "O=C1C(=O)N(c2ccc(Br)cc2)C(c2ccc(Br)cc2)/C1=C(/O)c1ccccc1", "note": "(stereo not drawn)", "inhibition": "0.2% (inactive)"}, {"smiles": "COC(=O)c1c(NC(=O)c2cccc(Br)c2)sc(C)c1C", "inhibition": "3.3% (inactive)"}, {"smiles": "COC(=O)c1c[nH]n2c(=O)c3c(nc12)C(=O)N(Cc1ccccc1)C3", "inhibition": "-4.5% (inactive)"}, {"smiles": "O=C(O)CCN1C(=O)C(=O)/C(=C(/O)c2ccccc2)C1c1ccc(Br)cc1", "note": "(stereo not drawn)", "inhibition": "-4.1% (inactive)"}, {"smiles": "CC(C)OC(=O)c1c(NC(=O)C2CCCC2)sc2c1CCCC2", "inhibition": "-0.2% (inactive)"}, {"smiles": "CCCOc1ccc(/C(O)=C2\\C(=O)C(=O)N(CCN3CCOCC3)C2c2ccc(C(C)C)cc2)cc1C", "note": "(stereo not drawn)", "inhibition": "-8.4% (inactive)"}, {"smiles": "COc1ccccc1C1CC(=O)NC2=C1C(=O)CC(c1ccccc1Cl)C2", "note": "(stereo not drawn)", "inhibition": "0.3% (inactive)"}, {"smiles": "CC(c1cccs1)N(Cc1ccco1)C(=S)Nc1ccccc1Cl", "note": "(stereo not drawn)", "inhibition": "10.4% (inactive)"}, {"smiles": "O=C(O)C1CCCCC1C(=O)Nc1ccc(O)cc1", "note": "(stereo not drawn)", "inhibition": "-4.1% (inactive)"}, {"smiles": "O=C(CCCC(=O)c1ccccc1)Nc1cc(F)ccc1F", "inhibition": "-27.4% (inactive)"}, {"smiles": "CN1CCC2(CC1)N=C(c1ccccc1)C(=S)N2C(=O)c1ccc(Cl)cc1", "inhibition": "-2% (inactive)"}, {"smiles": "Cc1ccc(S(=O)(=O)NC(CC(=O)O)c2cccc(Cl)c2)c(C)c1", "note": "(stereo not drawn)", "inhibition": "-6.5% (inactive)"}, {"smiles": "NC(=O)c1c(NC(=O)C2CC3CCC2C3)sc2c1CCCC2", "note": "(stereo not drawn)", "inhibition": "9% (inactive)"}]}]}
